# Results: the supplement of paper PMC10811239
# Tested on: LEGO organoid PT (PTEN-/-; TP53-/-)
# Assay: bioluminescence (viable cell) signal fold change after vs before treatment, normalised to DMSO (ratio); higher = more tumour cell growth / less inhibition
# Settings: 10 µM; treatment time 6 days
# Procedure: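 Luc2-labelled iPSC-derived glioblastoma-like organoids (LEGOs, genotypes PT = PTEN-/-;TP53-/-, PTCC = plus CDKN2A/B-/-, PTN = plus NF1-/-) were treated with 10 uM drug for 6 days (applied every other day) at 37 C. Bioluminescence imaging was done before treatment and 2 days after the last dose. BLI signals were normalised to the DMSO control on the same day and then to the pre-treatment signal (N=3).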
row,Structure (SMILES),bioluminescence
1,CN(C)CCC[C@@]1(c2ccc(F)cc2)OCc2cc(C#N)ccc21.O=C(O)C(=O)O [Escitalopram Oxalate],1.52
2,Cl.N=C(N)NC(=O)Cc1c(Cl)cccc1Cl [Guanfacine hydrochloride],1.1
3,CC(C(=O)O)c1ccc(-c2ccccc2)c(F)c1 (stereo not given) [Flurbiprofen],1.09
4,O=C1[N-]C(=O)C(c2ccccc2)(c2ccccc2)N1.[Na+] [Phenytoin sodium],0.855
5,CCCN(CCC)CCc1cccc2c1CC(=O)N2.Cl [Ropinirole hydrochloride],1.27
6,Nc1ncn([C@H]2C[C@H](O)[C@@H](CO)O2)c(=O)n1 [Decitabine],1.2
7,CN[C@H]1CC[C@@H](c2ccc(Cl)c(Cl)c2)c2ccccc21.Cl [Sertraline hydrochloride],0.66
8,N=C(N)NCCCC[C@@H]1NC(=O)CCSSC[C@@H](C(N)=O)NC(=O)[C@@H]2CCCN2C(=O)[C@H](Cc2c[nH]c3ccccc23)NC(=O)[C@H](CC(=O)O)NC(=O)CNC1=O [Eptifibatide],1.89
9,Cl.O=C1CN2Cc3c(ccc(Cl)c3Cl)NC2=N1 [Anagrelide hydrochloride],1.02
10,CCN1CCN(C(=O)N[C@@H](C(=O)N[C@@H]2C(=O)N3[C@@H]2SC(C)(C)[C@@H]3C(=O)[O-])c2ccccc2)C(=O)C1=O.[Na+] [Piperacillin sodium salt],1.08
11,O=c1cc(O)c(Cl)c[nH]1 [Gimeracil],0.79
12,O=c1[nH]cnc2c1ncn2[C@H]1CC[C@@H](CO)O1 [Didanosine],0.958
13,CN1C(C(=O)Nc2ccccn2)=C(O)c2ccccc2S1(=O)=O [Piroxicam],1.07
14,O=C(CCCN1CCC(O)(c2ccc(Cl)cc2)CC1)c1ccc(F)cc1 [Haloperidol],0.925
15,NNC(=O)c1ccncc1 [Isoniazid],0.807
16,Nc1nc(NC2CC2)c2ncn([C@H]3C=C[C@@H](CO)C3)c2n1 [Abacavir],1.2
17,Nc1cccc2c1CN(C1CCC(=O)NC1=O)C2=O (stereo not given) [Lenalidomide],2.02
18,C[C@@H](Oc1cc(-c2cnn(C3CCNCC3)c2)cnc1N)c1c(Cl)ccc(F)c1Cl [Crizotinib],0.492
19,Clc1ccc2c(c1)C(N1CCNCC1)=Nc1ccccc1O2 [Amoxapine],0.902
20,CCc1cc2c(cc1N1CCC(N3CCOCC3)CC1)C(C)(C)c1[nH]c3cc(C#N)ccc3c1C2=O.Cl [Alectinib hydrochloride],0.656

row,Structure (SMILES),bioluminescence
1,CC(=O)N[C@@H](CS)C(=O)O [Acetylcysteine],1.23
2,CC(C)Oc1ccc(-c2nc(-c3cccc4c3CC[C@@H]4NCCO)no2)cc1C#N [Ozanimod],0.725
3,OC[C@H]1O[C@@H](n2cnc3c2NC=NC[C@H]3O)C[C@@H]1O [Pentostatin],0.674
4,CN(C/C=C/C#CC(C)(C)C)Cc1cccc2ccccc12 [Terbinafine],0.601
5,Cc1cc(NS(=O)(=O)c2ccc(N)cc2)no1 [Sulfamethoxazole],3.73
6,CCN(CC)CC#CCOC(=O)C(O)(c1ccccc1)C1CCCCC1 (stereo not given) [Oxybutynin],0.449
7,C[C@]12CCC3=C4CCC(=O)C=C4CC[C@H]3[C@@H]1CC[C@@]2(O)CC#N [Dienogest],0.653
8,CC1=NN(c2ccccc2)C(=O)C1 [Edaravone],0.893
9,CNCC[C@@H](Oc1ccccc1C)c1ccccc1.Cl [Atomoxetine hydrochloride],0.833
10,CCC1=C[C@@H]2CN(C1)Cc1c([nH]c3ccccc13)[C@@](C(=O)OC)(c1cc3c(cc1OC)N(C)[C@H]1[C@@](O)(C(=O)OC)[C@H](OC(C)=O)[C@]4(CC)C=CCN5CC[C@]31[C@@H]54)C2.O=C(O)[C@H](O)[C@@H](O)C(=O)O.O=C(O)[C@H](O)[C@@H](O)C(=O)O [Vinorelbine Tartrate],1.03
11,CO[C@H]1/C=C/O[C@@]2(C)Oc3c(C)c(O)c4c(O)c(c(/C=N/N5CCN(C6CCCC6)CC5)c(O)c4c3C2=O)NC(=O)/C(C)=C\C=C\[C@H](C)[C@H](O)[C@@H](C)[C@@H](O)[C@@H](C)[C@H](OC(C)=O)[C@@H]1C [Rifapentine],3.28
12,C[C@]12C=CC(=O)C=C1CC[C@@H]1[C@@H]2[C@@H](O)C[C@@]2(C)[C@H]1CC[C@]2(O)C(=O)CO [Prednisolone],0.904
13,CC(=O)Nc1ccc(O)cc1 [Acetaminophen],1.19
14,COC(=O)C1=C(C)NC(C)=C(C(=O)OCCN(C)Cc2ccccc2)C1c1cccc([N+](=O)[O-])c1.Cl (stereo not given) [Nicardipine hydrochloride],0.99
15,Cl.O=C1c2cccc3c2[C@H](CCC3)CN1[C@@H]1CN2CCC1CC2 [Palonosetron hydrochloride],1.19
16,CCCCCCCCCCC[C@@H](C[C@@H]1OC(=O)[C@H]1CCCCCC)OC(=O)[C@H](CC(C)C)NC=O [Orlistat],1.4
17,CCOc1nc2cccc(C(=O)OC(C)OC(=O)OC3CCCCC3)c2n1Cc1ccc(-c2ccccc2-c2nn[nH]n2)cc1 (stereo not given) [Candesartan Cilexetil],1.14
18,O=C(O)c1cccnc1 [Niacin],0.772
19,Cl.O=c1n(CCCN2CCN(c3cccc(Cl)c3)CC2)nc2ccccn12 [Trazodone hydrochloride],1.97
20,Cc1nc2c([nH]1)CCN(C(=O)c1ccc(NC(=O)c3ccccc3-c3ccccc3)cc1)c1ccccc1-2.Cl [Conivaptan hydrochloride],0.674
